{"source": "PubChem BioAssay AID463173", "about": "(ICCB-Longwood Screening Facility, Harvard Medical School, 2010)", "note": "About 4,300 (8.3%) of roughly 52,000 compounds were called active. The full list was thinned out, with actives kept by preference. Unmarked numbers belong to inactive results. Rule as the data show it: active = survival mostly below about 52% (no sharp cut-off); inactive = mostly above about 56%.", "data": [{"system": "DeltatarO mutant", "assay": "S. aureus survival, RN4220 and DeltatarO strains – OD600, teichoic acid synthesis inhibitors, primary screen (AID 463173)", "conditions": "S. aureus RN4220 wild type/DeltatarO growth, OD600, 18 h, stronger effect = lower value, screened at 18.75 µg/mL (by protocol)", "values": [{"compound": "CCc1cccc(C)c1NC(=O)CN(C)S(=O)(=O)c1cccc2nsnc12", "survival": "89%"}, {"compound": "COc1ccccc1C(=O)Nc1cc(-c2cccc(Br)c2)nn1-c1ccccc1", "survival": "115%"}, {"compound": "Cc1ccc2ncc3c(-c4ccc(F)cc4)nn(CC(=O)Nc4ccccc4C)c3c2c1", "survival": "101%"}, {"compound": "Cc1c(C)n(Cc2ccccc2)c2ccc(C(=O)N3CCN(c4ccccc4F)CC3)cc12", "survival": "80%"}, {"compound": "COc1ccc(S(=O)(=O)NCCc2nnc3ccc(SCC(=O)Nc4cc(C)cc(C)c4)nn23)cc1", "survival": "63% (active)"}, {"compound": "Oc1c(C(c2ccccc2)N2CCC3(CC2)OCCO3)sc2nc(-c3ccco3)nn12", "note": "(configuration not stated)", "survival": "69%"}, {"compound": "Cc1cccc(CC(=O)Nc2ccc3nc(N4CCC(C)CC4)cc(C)c3c2)c1", "survival": "4% (active)"}, {"compound": "Cc1c(C)n(Cc2ccccc2)c2ccc(C(=O)NC(C)c3ccccc3)cc12", "note": "(configuration not stated)", "survival": "78%"}, {"compound": "Cc1ccc(-c2nc(CCNC(=O)C(=O)Nc3ccc(C)cc3C)cs2)cc1", "survival": "66%"}, {"compound": "Cc1ccc(S(=O)(=O)Nc2cc3c(cc2Cl)n(C)c(=O)c(=O)n3C)cc1", "survival": "83%"}, {"compound": "Cc1ccc2c(CN3CCN(C(=O)c4ccc(Br)cc4)CC3)cc(=O)oc2c1", "survival": "51%"}, {"compound": "COc1cccc(NC(=O)CSc2nnc3scc(-c4ccc(Cl)cc4)n23)c1", "survival": "52%"}, {"compound": "COc1ccc(C)cc1NC(=O)N(C(C)C)C1CCN(C(C)=O)CC1", "survival": "75%"}, {"compound": "CCCN1CCN(CC2=C(C(=O)OCC)C(c3cccc(OC)c3OC)NC(=O)N2)CC1", "note": "(configuration not stated)", "survival": "94%"}, {"compound": "COc1ccc(N2CC(NC(=O)c3ccc(Br)o3)CC2=O)cc1", "note": "(configuration not stated)", "survival": "81%"}, {"compound": "COc1ccc(OC)c(CNS(=O)(=O)c2ccc(-c3cc(C(F)(F)F)on3)s2)c1", "survival": "-4% (active)"}, {"compound": "COCCNC(=O)CSc1nc2cc3c(cc2c(=O)n1CCCCCC(=O)NCc1ccc(OC)cc1)OCO3", "survival": "67%"}, {"compound": "CCOc1ccc(Nc2c(S(=O)(=O)c3ccccc3)cnc3ccc(CC)cc23)cc1", "survival": "34% (active)"}, {"compound": "COc1ccc(-c2nc(S(=O)(=O)c3ccc(C)cc3)c(NCc3ccccc3)o2)cc1", "survival": "67%"}, {"compound": "CC(=O)c1ccc(NC(=O)COc2ccccc2-c2nc(-c3ccc(C)cc3)no2)cc1", "survival": "57%"}, {"compound": "CCCCNC(=O)CSc1nc2n[nH]c(C)c2c(=N)n1-c1ccccc1CC", "survival": "89%"}, {"compound": "C=Cn1c(=N)n(C)c2ccccc21", "survival": "70%"}, {"compound": "O=C1C2(Cc3ccccc3)CN3CN(C2)CC1(Cc1ccccc1)C3", "survival": "75%"}, {"compound": "CCOC(=O)CSc1nc2sc3c(c2c(=O)n1CC)CCCC3", "survival": "58%"}, {"compound": "O=S(=O)(Nc1nc2n(n1)C(c1ccc(F)cc1)C=C(c1ccccc1)N2)c1ccc(Cl)cc1", "note": "(configuration not stated)", "survival": "10% (active)"}, {"compound": "COc1ccc2oc(=O)c(C(=O)NCCc3c(C)[nH]c4ccc(F)cc34)cc2c1", "survival": "46%"}, {"compound": "COc1ccccc1NC(=O)CSc1oc(-c2ccccc2)nc1S(=O)(=O)c1ccc(C)cc1", "survival": "158%"}, {"compound": "O=C(NCCCN1CCN(c2ccccc2)CC1)c1nnc(Cc2c(F)cccc2Cl)o1", "survival": "71%"}, {"compound": "COc1ccc(C)cc1NC(=O)C(NS(=O)(=O)c1cccs1)c1ccccc1", "note": "(configuration not stated)", "survival": "11% (active)"}, {"compound": "Cc1nn(-c2ccccc2)c2sc(C(=O)N/N=C/c3ccccc3)cc12", "survival": "110%"}, {"compound": "Cc1ccc(C(=O)CSc2nc(-c3ccccc3)nc3c2CCCC3)c(C)c1", "survival": "47%"}, {"compound": "Cc1ccccc1S(=O)(=O)Cc1ccc(C(=O)NCCc2ccccc2)o1", "survival": "76%"}, {"compound": "O=C1/C(=C/c2ccccc2O)CC/C1=C\\c1ccccc1O", "survival": "55% (active)"}, {"compound": "COC(=O)c1ccccc1NC(=O)CCCn1c(C)c2cnn(-c3ccccc3)c(=O)c2c1C", "survival": "90%"}, {"compound": "CN(C)c1ccc(C(CNS(=O)(=O)c2ccc(Cl)cc2)N2CCCC2)cc1", "note": "(configuration not stated)", "survival": "0% (active)"}, {"compound": "Cc1ccc(C)c(OCCSc2nc3ccccc3n2CC(=O)N2CCOCC2)c1", "survival": "55%"}, {"compound": "COc1ccc(CNC(=O)c2nc(S(=O)(=O)Cc3ccccc3)ncc2Cl)cc1", "survival": "18% (active)"}, {"compound": "Cn1c(Nc2ccc(Cl)cc2)cc(=O)n(C)c1=O", "survival": "93%"}, {"compound": "COc1ccc(-n2ccnc2SCC(=O)Nc2cccc(OC)c2)cc1", "survival": "98%"}, {"compound": "COc1cc2ccccc2cc1C(=O)Nc1ccc2oc(-c3ccccc3)nc2c1", "survival": "8% (active)"}, {"compound": "CCN(CCCNC(=O)c1cc2c(Cl)nc3ccccc3c2s1)Cc1ccccc1", "survival": "94%"}, {"compound": "CC(C)Cn1c(-c2ccccc2Cl)nc2ccccc21", "survival": "-2% (active)"}, {"compound": "O=S(=O)(c1ccccc1)N1CCCC(c2nc(-c3cccs3)no2)C1", "note": "(configuration not stated)", "survival": "67%"}, {"compound": "CC1(NS(C)(=O)=O)CC=CC1", "survival": "115%"}, {"compound": "CC(=O)N1CCc2c(sc3nc(SCC(N)=O)n(-c4ccc(F)c(Cl)c4)c(=O)c23)C1", "survival": "75%"}, {"compound": "COc1ccc(-c2nc3sc(CCNC(=O)Cc4ccc(F)cc4)c(C)n3n2)cc1", "survival": "94%"}, {"compound": "CCc1ccc(-c2cc(C)no2)cc1S(=O)(=O)Nc1ccc(C)cn1", "survival": "55%"}, {"compound": "CCN(CC)c1ccc(C=C2C(=O)c3ccccc3C2=O)c(O)c1", "survival": "74%"}, {"compound": "Cc1ccc(N(Cc2cccs2)C(=O)c2ccc(OC(C)C)cc2)cc1", "survival": "95%"}, {"compound": "Cc1ccc(-c2nnc(Nc3ccc(O)cc3)c3ccccc23)cc1S(=O)(=O)N1CCOCC1", "survival": "65%"}, {"compound": "CCN(CC)S(=O)(=O)c1ccc(-n2cnnn2)c(C)c1", "survival": "111%"}, {"compound": "CCc1cccc(C)c1NC(=O)CN1CCN(Cc2ccccc2Cl)S1(=O)=O", "survival": "126%"}, {"compound": "O=S(=O)(c1ccccc1)c1nc(-c2ccc(F)cc2)oc1NCc1ccccc1", "survival": "67%"}, {"compound": "O=C(Nc1ccccc1C(=O)OCc1cc(=O)n2ccsc2n1)c1ccccc1Cl", "survival": "60%"}, {"compound": "Cc1cccc(CNC(=O)c2ccc(Cn3c(=O)c4cccn4c4cccnc43)cc2)c1", "survival": "48% (active)"}, {"compound": "CCN(CCCNC(=O)c1cc2cc3cc(OC)ccc3nc2s1)c1ccccc1", "survival": "53% (active)"}, {"compound": "CCOC(=O)c1ccc(OCC2c3cc(OC)c(OC)cc3CCN2C(=O)Cc2ccc(F)cc2)cc1", "note": "(configuration not stated)", "survival": "68%"}, {"compound": "COc1ccc(OC)c(NC(=O)c2nc(SCc3ccccc3F)ncc2Cl)c1", "survival": "70%"}, {"compound": "COc1ccc(CCNC(=O)Cn2c(=O)n(-c3ccc(C)c(C)c3)c(=O)c3c(C)c(C)sc32)cc1OC", "survival": "64%"}, {"compound": "COc1cc(OC)cc(-c2nc3nc(C)c(CCC(=O)Nc4cc(C)cc(C)c4)c(C)n3n2)c1", "survival": "69%"}, {"compound": "Cc1cccc(NC(=O)CN2C(=O)C(c3ccc(F)cc3)=NC23CCCCCC3)c1", "survival": "87%"}, {"compound": "CCOC(=O)c1cnc(N2CCN(c3ccc(OC)cc3)CC2)c2ccccc12", "survival": "97%"}, {"compound": "COc1ccc2c(c1)CCc1sc(NC(=O)c3ccc(Cl)cc3)nc1-2", "survival": "31% (active)"}, {"compound": "Nc1nonc1-c1nc2ccccc2n1Cc1cccc(Cl)c1", "survival": "80%"}, {"compound": "CCC(CC)C(=O)N1CCc2cc(OC)c(OC)cc2C1COc1ccc2c(C)cc(=O)oc2c1", "note": "(configuration not stated)", "survival": "83%"}, {"compound": "O=C(CSc1nc2nccnc2c(=O)n1CCc1c[nH]c2ccccc12)Nc1ccccc1F", "survival": "46% (active)"}, {"compound": "Cc1cc2oc(C(=O)Nc3ccc(S(N)(=O)=O)cc3)cc(=O)c2cc1C", "survival": "70%"}, {"compound": "COc1ccc(CNC(=O)c2ccc3c(c2)N(Cc2cc(C)ccc2C)C(=O)CS3)cc1", "survival": "59%"}, {"compound": "Cc1ccc(Cl)cc1N1CCN(C(=O)CCCn2c(=O)[nH]c3ccc(Br)cc3c2=O)CC1", "survival": "29% (active)"}, {"compound": "COc1ccc(NC(=O)C2CCN(S(=O)(=O)c3ccc4[nH]c5c(c4c3)CCCCC5)CC2)cc1", "survival": "113%"}, {"compound": "COCCNC(=O)N1c2ccccc2Sc2ccccc21", "survival": "83%"}, {"compound": "Cc1ncc(CO)c2c1Oc1nc(-c3ccccc3Cl)nc(SCc3ccccc3F)c1C2", "survival": "72%"}, {"compound": "Cc1ccccc1NC(=O)c1c(NC(=O)c2ccccc2F)sc2c1CCC(C)C2", "note": "(configuration not stated)", "survival": "63%"}, {"compound": "Cc1cc(C)cc(NC(=O)N2CCC(CN3CCc4ccccc4C3)CC2)c1", "survival": "72%"}, {"compound": "O=C(NC1CCCC1)c1ccc(CSc2nc3ccncc3n2Cc2cccc(F)c2)cc1", "survival": "60%"}, {"compound": "COc1ccc(-c2c3c(=O)n(C)c(=O)n(C)c3c3n2-c2ccccc2NC3c2ccccc2OC)cc1", "note": "(configuration not stated)", "survival": "74%"}, {"compound": "Cc1ccc(C(=O)O)cc1NC(=O)c1nsc2ccccc12", "survival": "103%"}, {"compound": "Cc1ccc(-c2nc(S(=O)(=O)c3ccccc3)c(N3CCN(c4ccccc4)CC3)o2)cc1", "survival": "102%"}, {"compound": "COc1cc(NC(=O)Nc2nnc(N3CCCCC3)s2)cc(OC)c1", "survival": "68%"}, {"compound": "CC(C)OCCCn1c(=O)c2ccccc2n2c(-c3ccccc3)nnc12", "survival": "105%"}, {"compound": "COc1cc(Nc2nc3ccccc3c3nnc(C)n23)cc(OC)c1", "survival": "37% (active)"}, {"compound": "Cc1ccccc1-n1c(=O)c2c3c(sc2n2cnnc12)CCCC3", "survival": "72%"}, {"compound": "CCOc1ccc(C(=O)Nc2cccc(-c3nc4cc(Cl)cc(Cl)c4o3)c2)cc1", "survival": "84%"}, {"compound": "Cc1cc(-c2nc3ncccc3o2)ccc1NC(=O)c1ccc(Br)cc1", "survival": "174%"}, {"compound": "COc1ccc(NC(=O)c2cc3cc(C)ccc3[nH]2)cc1", "survival": "100%"}, {"compound": "COc1cc(C(=O)Nc2ccc(Cl)c(-c3nc4ncccc4o3)c2)cc(OC)c1OC", "survival": "123%"}, {"compound": "CCCc1cnc2c(c1SCC(=O)N1CCC(C)CC1)c(=O)n(C)c(=O)n2C", "survival": "96%"}]}]}
